Measured values published in PubChem BioAssay (NCATS).
Records with an inconclusive call do not appear. Where a call stands in place of a potency, no number is given. Activity calls are given as the source filed them. The call rests on the fitted dose curve; in most records, active means well fitted cell-killing curve with a large enough effect; inconclusive means small, poorly fitted or top-dose-only effect; inactive means flat fitted curve, though single readings scatter.

Experiment: Quantitative highthroughput screen to assess conditional lethalithy of P12 Ichikawa cells grown in Human Plasma-Like Medium with dialyzed fetal bovine serum (HPLM+ds) (AID 1963879); further: nearly all actives have a fitted effect of over 35% in size
Conditions: ATP luminescence, 48 h; Potency: viability; series mostly up to 45.8 µM
Text: Assay Provider: Jason Cantor Ph.D.
Department of Biochemistry
University of Wisconsin-Madison, Madison, WI, USA
Chemical screening studies have identified drug sensitivities across hundreds of cancer cell lines but most putative therapeutics fail to translate. Discovery and development of drug candidates in models that more accurately reflect nutrient levels in human blood is a major challenge. Here we performed high-throughput screens in conventional versus Human Plasma-Like Medium (HPLM) to identify compounds that were "missed" when screening using the artificial culture condition. Sets of conditional anticancer compounds spanned phases of clinical development and included non-oncology drugs were assessed. […] We also traced conditional phenotypes for several chemotherapeutics to availability of HPLM-specific metabolites and confirmed others for compounds whose reported targets are encoded by nonessential genes. Our findings establish generalizable strategies for exploiting conditional lethality in HPLM to reveal therapeutic candidates and mechanisms of action in cancer cells.
Described herein are the results of each viability screens against three cell lines: NOMO1 (an acute myeloid leukemia cell line); P12-Ichikawa (a T-cell acute lymphoblastic leukemia); and SEM (a B-cell ALL). Each assay was screened using 3 different cell culture media: homemade human plasma-Like medium with 10% dialyzed fetal bovine serum (HPLM+ds); RPMI1640 with 10% untreated FBS and 5mM glucose (RPMI+s); and RPMI1640 with 10% dialyzed fetal bovine serum and 5 mM glucose (RPMI+ds).
PROTOCOL TABLE (as described by Inglese J, Shamu CE and Guy RK. 2007)
SEQUENCE No. (e.g., 1, 2, 3, etc.); […] (e.g., Cells, Incubation, Reagent, etc.); VALUE and DESCRIPTION.
1; Cells; 5 uL; white, solid bottom 1536-well Greiner assay plate.
2; Compounds; 23 nL; Kalypsis pin tool (Wako USA) equipped with a 1536-well pin head to transfer to the assay plates.
3; Incubation; 48 hours; 37C incubation.
4; Reagent; 3 uL; CellTiter Glo (Promega).
5; Incubation; 5 min, room temperature
6; Detection; Luminescence, Viewlux PerkinElmer.
NOTES (numbers refer to Sequence numbers above)
1. Briefly, 5 ul of cell reagent was dispensed using a Multidrop Combi Dispenser. The NOMO1 and SEM cells were plated at 500 cells/well and the P12-Ichikawa line at 1000 cells/well.
2. After seeding the cells, 23 nL of MIPE 4.1 library compounds (in DMSO) were added to each plate using a Kalypsys 1536 Pintool dispenser. Bortezomib at final concentration of […] and DMSO were added to each plate as positive and negative controls respectively. For each screen, MIPE 4.1 compounds were added over an eleven-point concentration range […] in 3-fold dilutions.
3. Each plate was covered with a stainless steel gasketed lid to prevent evaporation and incubated for 48 hour at 37C, 95% relative humidity, and 5% CO2.
4-5. Three microliter CellTilter-GloTM luminescent substrate mix (Promega) reagent was added to the assay plate and incubated at room temperature for 5 min.
6. The luminescence signal was measured using a ViewLux (PerkinElmer) multiplate reader with a 2 second exposure time per plate. Data for each compound were normalized as percent viability such that measurements for DMSO and the empty well controls in each plate were defined as 100% and 0%, respectively.
Potency means the concentration at half of the fitted maximal effect.

SMILES | Potency
COc1cc(C(=O)NC2CCN(C)CC2)ccc1Nc1ncc2c(n1)N(C1CCCC1)CCC(=O)N2C(C)C | 9.35 µM (active)
COc1cc(Nc2ncc(F)c(Nc3ccc4c(n3)N(COP(=O)(O)O)C(=O)C(C)(C)O4)n2)cc(OC)c1OC | inactive
COc1ccc(Cc2nccc3cc(OC)c(OC)cc23)cc1OC | inactive
CC(=Cc1ccccc1)C=C1SC(=S)N(CC(=O)O)C1=O | inactive
CCOC(=O)C1=C(C)NC(=S)NC1c1cccc(O)c1 (stereo not given) | 0.187 µM (active)
OC(CN1CCN(c2cccc(Cl)c2)CC1)C(c1ccccc1)c1ccccc1 (stereo not given) | 0.132 µM (active)
CC(=O)OC1C(C)OC(Oc2c(-c3ccc(O)cc3)oc3cc(O)cc(O)c3c2=O)C(O)C1OC(C)=O (stereo not given) | inactive
COc1ccc(-c2nc(N3CCOCC3)c3sc(CN(C)c4ncc(C(=O)NO)cn4)cc3n2)cn1 | 0.0209 µM (active)
CC(=O)CC(c1ccccc1)c1c(O)c2ccccc2oc1=O (stereo not given) | inactive
N#Cc1c(C2CCNCC2)cc(-c2c(O)cccc2OCC2CC2)nc1N | inactive
CN(C)c1cccc(-c2c3c(=O)n(-c4ccccc4Cl)[nH]c3cc(=O)n2C)c1 | 0.831 µM (active)
COC(=O)Nc1nc2ccc(C(=O)c3ccccc3)cc2[nH]1 | 1.05 µM (active)
CCC1=C[C@@H]2CN(C1)Cc1c([nH]c3ccccc13)[C@@](C(=O)OC)(c1cc3c(cc1OC)N(C)[C@@H]1[C@@](O)(C(=O)OC)[C@H](OC(C)=O)[C@]4(CC)C=CCN5CC[C@]31[C@@H]54)C2 | 0.0372 µM (active)
CCCCNc1cc(C(=O)O)cc(S(N)(=O)=O)c1Oc1ccccc1 | inactive
O=C(O)c1cc(=O)[nH]c(=O)[nH]1 | inactive
COC1CCC(C(=O)c2ccc3nc4c(cc3c2)CCCO4)CC1 (stereo not given) | inactive
CCC[C@H](N[C@@H](C)C(=O)N1[C@@H]2CCCC[C@H]2C[C@H]1C(=O)O)C(=O)OCC | inactive
O=C(NOC[C@H](O)CO)c1ccc(F)c(F)c1Nc1ccc(I)cc1F | 20.9 µM (active)
CCCCCCCCCCCCCC(=O)N[C@H](CO)[C@H](O)c1ccc([N+](=O)[O-])cc1 | 3.72 µM (active)
CCCCOc1ccc(C(=O)Nc2ccc(F)cc2F)cc1 | inactive

SMILES | Potency
CN1CCN(C2=Nc3cc(Cl)ccc3Nc3ccccc32)CC1 | inactive
CCCCCCCCOc1ccccc1C(=O)Nc1ccc(C(=O)OCC[N+](C)(CC)CC)cc1 | inactive
CCn1c(=O)c2c(nc(C=Cc3ccc(OC)c(OC)c3)n2C)n(CC)c1=O | inactive
Cc1ccc(C(C)(O)c2nc3ccccc3s2)c(C)c1 (stereo not given) | 10.5 µM (active)
CN1c2cc(O)c(N=NC(N)=O)cc2CC1S(=O)(=O)O (stereo not given) | inactive
COc1ccc(C=CC(=O)Nc2ccccc2C(=O)O)cc1OC | inactive
O=C(O)Cc1cccc(OCCCN(Cc2cccc(C(F)(F)F)c2Cl)CC(c2ccccc2)c2ccccc2)c1 | inactive
Cc1cc(Cl)ccc1OCCCC(=O)NO | 8.33 µM (active)
Nc1cccc(-c2cc3c(Oc4cccc(O)c4)ncnc3[nH]2)c1 | 16.6 µM (active)
COc1cc(Nc2c(C#N)cnc3cc(OCCCN4CCN(C)CC4)c(OC)cc23)c(Cl)cc1Cl | 3.72 µM (active)
O=C(O)c1cc(=O)c2c(OCC(O)COc3cccc4oc(C(=O)O)cc(=O)c34)cccc2o1 | inactive
NC[C@H]1O[C@H](O[C@@H]2[C@@H](O)[C@@H](O[C@H]3O[C@H](CO)[C@@H](O)[C@H](N)[C@@H]3O)[C@H](N)C[C@@H]2N)[C@H](O)[C@@H](O)[C@H]1O | inactive
CC(C)c1cnn2c(NCc3ccccc3)cc(N[C@@H](CO)[C@H](O)CO)nc12 | 1.32 µM (active)
O=C(NC1CCOCC1)c1ccc(-c2cc(-c3cn[nH]c3-c3ccccn3)ccn2)cc1 | inactive
COc1ccc(-c2cc(=O)c3c(O)cc(O[C@@H]4O[C@H](CO[C@@H]5O[C@@H](C)[C@H](O)[C@@H](O)[C@@H]5O)[C@@H](O)[C@H](O)[C@@H]4O)cc3o2)cc1O | inactive
O=C1C(c2c(O)[nH]c3ccccc23)=Nc2ccccc21 | inactive
Cc1c(Cn2c(C)nc3c(C(=O)O)cc(N4CCOCC4)cc32)cccc1C(F)(F)F | inactive
OCCC#Cc1nc(-c2ccc(F)cc2)c(-c2ccncc2)n1CCCc1ccccc1 | inactive
CC(C)c1ccc2oc3nc(N)c(C(=O)O)cc3c(=O)c2c1 | inactive
COCCCCC(=NOCCN)c1ccc(C(F)(F)F)cc1 | inactive
